Results reported in PubChem BioAssay (NCI).
Compounds without any hit were thinned out: in the full panel of roughly 79,000, 15% have a hit. Calls of active or inactive are those of the source. No stated cut-off is given here; in the data, active means growth inhibition above about 70%; inactive means the rest.

Tests used:
[1] = NCI Yeast Anticancer Drug Screen. Data for the rad52 strain (AID 147);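 further: 0% = growth of vehicle-treated control cultures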; settings: S. cerevisiae rad52 mutant growth inhibition, hits give high values
How it was run: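 The repair-mutant yeast strain was incubated with compounds, then growth was read and inhibition derived relative to vehicle.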

[2] = NCI Yeast Anticancer Drug Screen. Data for the wt1 strain (AID 149);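 further: 0% = growth of vehicle-treated wt1 cultures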; settings: S. cerevisiae wt1 strain (SPY 50644) growth inhibition, hits give high values
How it was run: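 Growth inhibition read against vehicle controls after compound exposure of the wt1 yeast strain.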

[3] = NCI Yeast Anticancer Drug Screen. Data for the rad50EPP+ strain (AID 151);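 further: 0% = growth of vehicle-treated control cultures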; settings: S. cerevisiae rad50 mutant strain, hits give high values
How it was run: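 Vehicle-normalised growth inhibition; rad50EPP+ yeast strain, altered in DNA damage repair, compound-treated.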

[4] = NCI Yeast Anticancer Drug Screen. Data for the mgt1 strain (AID 153); settings: S. cerevisiae mgt1 mutant growth inhibition, hits give high values
How it was run: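 Vehicle-normalized growth inhibition is determined in mgt1 yeast, a strain selected for a defined alteration in DNA repair or cell cycle control.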

[5] = NCI Yeast Anticancer Drug Screen. Data for the rad50 strain (AID 155);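 further: 0% = growth of vehicle-only cultures of the same strain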; settings: S. cerevisiae rad50 strain growth inhibition, hits give high values
How it was run: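 Readout: growth inhibition relative to vehicle-treated cultures. Compound exposure was carried out in a genetically defined yeast strain deficient in DNA damage repair.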

[6] = NCI Yeast Anticancer Drug Screen. Data for the mec2-1 strain (AID 157); settings: S. cerevisiae mec2-1 strain, hits give high values
How it was run: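 Mutant yeast (mec2-1) grown with compound; growth inhibition relative to vehicle control reported.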

[7] = NCI Yeast Anticancer Drug Screen. Data for the rad14 strain (AID 159);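 further: 0% = growth of vehicle-treated control cultures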; settings: S. cerevisiae rad14 strain growth inhibition, hits give high values
How it was run: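 Growth inhibition vs vehicle controls; genetically altered yeast strain (DNA damage repair defect) treated with test compounds.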

[8] = NCI Yeast Anticancer Drug Screen. Data for the CLN2oe strain (AID 163);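 further: 0% = growth of vehicle-only control cultures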; settings: S. cerevisiae CLN2oe strain, hits give high values
How it was run: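 Compounds are applied to yeast harbouring a defined cell-cycle control change; reduced growth compared with vehicle-treated controls gives the value.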

[9] = NCI Yeast Anticancer Drug Screen. Data for the bub3 strain (AID 167); settings: S. cerevisiae bub3 mutant strain, hits give high values
How it was run: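 Readout: yeast growth inhibition, expressed relative to vehicle-only wells. The test organism is a mutant strain from a panel with lesions in DNA repair or checkpoint genes.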

[10] = NCI Yeast Anticancer Drug Screen. Data for the wt2 strain (AID 169);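 further: 0% = growth of vehicle-treated yeast cultures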; settings: S. cerevisiae wt2 strain growth inhibition, hits give high values
How it was run: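 Against vehicle-treated controls, the growth of yeast exposed to each compound was compared, and the inhibition was recorded.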

[11] = NCI Yeast Anticancer Drug Screen. Data for the mlh1 strain (AID 171);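 further: 0% = growth of vehicle-treated control cultures of the same strain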; settings: S. cerevisiae mlh1 strain growth inhibition, hits give high values
How it was run: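 Measured: yeast growth. Reference: vehicle-treated controls. Organism: strain with a defined alteration affecting DNA damage repair or cell cycle control, treated with compound.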

[12] = NCI Yeast Anticancer Drug Screen. Data for the sgs1 strain (AID 173);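 further: 0% = growth of vehicle-only control cultures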; settings: S. cerevisiae sgs1 mutant, hits give high values
How it was run: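 Each compound was added to cultures of the altered yeast strain. Growth was recorded, and inhibition was derived by comparison with vehicle controls.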

[13] = NCI Yeast Anticancer Drug Screen. Data for the rad18 strain (AID 177); settings: S. cerevisiae rad18 mutant growth inhibition, hits give high values
How it was run: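 Vehicle-treated cultures served as the baseline for scoring compound-induced growth inhibition in DNA-repair-mutant yeast.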

[14] = NCI Yeast Anticancer Drug Screen. Data for the sgs1 mgt1 strain (AID 161);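 further: 0% = growth of cultures given vehicle only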; settings: S. cerevisiae sgs1 mgt1 strain, hits give high values
How it was run: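 Compounds are added to genetically altered yeast, and growth is compared with cultures given vehicle alone to give percent inhibition.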

[15] = NCI Yeast Anticancer Drug Screen. Data for the cln2 rad14 strain (AID 165);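 further: 0% = growth equal to vehicle treated cultures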; settings: S. cerevisiae cln2 rad14 strain, hits give high values
How it was run: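 Readout is yeast growth inhibition versus vehicle-treated controls, using a strain with cln2 and rad14 alterations exposed to compound.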

[16] = NCI Yeast Anticancer Drug Screen. Data for the mlh1 rad18 strain (AID 175); settings: S. cerevisiae mlh1 rad18 strain growth inhibition, hits give high values
How it was run: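 Genetically defined yeast (DNA repair-deficient) exposed to compounds; growth inhibition determined relative to vehicle.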

[17] = at 5.0 µM (retest, dose inferred, filed as 0.5)
[18] = at 50.0 µM (retest, dose inferred, filed as 5.0)

Measured: growth inhibition

O=NN(CCCl)C(=O)NC1CCCCC1
active: [13]; at 11.0 µM 84% | [13]; at 33.0 µM 92%
inactive: [1]; at 1.2 µM 6% | [1]; at 3.7 µM 11% | [1]; at 11.0 µM 33% | [1]; at 33.0 µM 44% | [1]; at 100.0 µM 50% | [2]; at 1.2 µM -2% | [2]; at 3.7 µM -1% | [2]; at 11.0 µM 1% | [2]; at 33.0 µM 5% | [2]; at 100.0 µM -5% | [3]; at 1.2 µM 16% | [3]; at 3.7 µM 24% | [3]; at 11.0 µM 45% | [3]; at 33.0 µM 61% | [3]; at 100.0 µM 49% | [4]; at 1.2 µM -3% | [4]; at 3.7 µM -2% | [4]; at 11.0 µM 1% | [4]; at 33.0 µM 2% | [4]; at 100.0 µM 10% | [5]; at 1.2 µM 5% | [5]; at 3.7 µM 12% | [5]; at 11.0 µM 39% | [5]; at 33.0 µM 55% | [5]; at 100.0 µM 52% | [6]; at 1.2 µM -1% | [6]; at 3.7 µM 4% | [6]; at 11.0 µM 10% | [6]; at 33.0 µM 13% | [6]; at 100.0 µM 13% | [7]; at 1.2 µM 1% | [7]; at 3.7 µM 7% | [7]; at 11.0 µM 13% | [7]; at 33.0 µM 15% | [7]; at 100.0 µM 14% | [8]; at 1.2 µM -3% | [8]; at 3.7 µM -2% | [8]; at 11.0 µM -3% | [8]; at 33.0 µM -5% | [8]; at 100.0 µM 18% | [9]; at 1.2 µM -4% | [9]; at 3.7 µM -3% | [9]; at 11.0 µM 3% | [9]; at 33.0 µM 14% | [9]; at 100.0 µM 12% | [10]; at 1.2 µM -3% | [10]; at 3.7 µM -2% | [10]; at 11.0 µM 2% | [10]; at 33.0 µM 11% | [10]; at 100.0 µM 49% | [11]; at 1.2 µM 0% | [11]; at 3.7 µM 1% | [11]; at 11.0 µM 8% | [11]; at 33.0 µM 11% | [11]; at 100.0 µM 17% | [12]; at 1.2 µM 4% | [12]; at 3.7 µM 7% | [12]; at 11.0 µM 22% | [12]; at 33.0 µM 34% | [12]; at 100.0 µM 43% | [13]; at 1.2 µM 29% | [13]; at 3.7 µM 46% | [13]; at 100.0 µM 53%

CCOc1ccc(C(=O)CCC(=O)O)c(C)c1
inactive: [1]; at 1.2 µM -1% | [1]; at 3.7 µM 0% | [1]; at 11.0 µM -5% | [1]; at 33.0 µM -1% | [1]; at 100.0 µM 4% | [2]; at 1.2 µM 3% | [2]; at 3.7 µM -1% | [2]; at 11.0 µM 4% | [2]; at 33.0 µM 5% | [2]; at 100.0 µM 17% | [3]; at 1.2 µM -2% | [3]; at 3.7 µM -2% | [3]; at 11.0 µM 0% | [3]; at 33.0 µM -3% | [3]; at 100.0 µM 3% | [4]; at 1.2 µM -4% | [4]; at 3.7 µM -3% | [4]; at 11.0 µM 1% | [4]; at 33.0 µM 2% | [4]; at 100.0 µM 21% | [5]; at 1.2 µM -2% | [5]; at 3.7 µM 4% | [5]; [17] 13% | [5]; at 11.0 µM 1% | [5]; at 33.0 µM 8% | [5]; [18] 14% | [5]; at 100.0 µM 12% | [6]; at 1.2 µM 0% | [6]; at 3.7 µM -7% | [6]; [17] -10% | [6]; at 11.0 µM -16% | [6]; at 33.0 µM 4% | [6]; [18] 13% | [6]; at 100.0 µM 15% | [7]; at 1.2 µM 0% | [7]; at 3.7 µM 1% | [7]; at 11.0 µM 7% | [7]; at 33.0 µM 13% | [7]; at 100.0 µM 25% | [14]; [17] 9% | [14]; [18] 4% | [8]; at 1.2 µM 0% | [8]; at 3.7 µM -1% | [8]; at 11.0 µM 4% | [8]; at 33.0 µM 12% | [8]; at 100.0 µM 20% | [15]; [17] -12% | [15]; [18] 44% | [9]; at 1.2 µM -9% | [9]; at 3.7 µM -11% | [9]; [17] -17% | [9]; at 11.0 µM -1% | [9]; at 33.0 µM -8% | [9]; [18] 14% | [9]; at 100.0 µM 36% | [10]; at 1.2 µM 1% | [10]; at 3.7 µM 2% | [10]; at 11.0 µM 2% | [10]; at 33.0 µM 6% | [10]; at 100.0 µM 16% | [11]; at 1.2 µM -2% | [11]; at 3.7 µM -6% | [11]; at 11.0 µM -10% | [11]; at 33.0 µM 3% | [11]; at 100.0 µM 12% | [12]; at 1.2 µM 0% | [12]; at 3.7 µM -1% | [12]; at 11.0 µM 1% | [12]; at 33.0 µM 1% | [12]; at 100.0 µM 8% | [16]; [17] 16% | [16]; [18] -1% | [13]; at 1.2 µM -2% | [13]; at 3.7 µM -4% | [13]; at 11.0 µM -6% | [13]; at 33.0 µM -16% | [13]; at 100.0 µM -17%

O=S(=O)(c1cc(Cl)ccc1O)c1cc(Cl)ccc1O
inactive: [1]; at 1.2 µM 24% | [2]; at 1.2 µM 1% | [3]; at 1.2 µM -1% | [3]; at 3.7 µM 5% | [3]; at 11.0 µM 12% | [3]; at 33.0 µM 14% | [3]; at 100.0 µM 45% | [4]; at 1.2 µM 15% | [5]; at 1.2 µM 27% | [5]; [17] 52% | [7]; at 1.2 µM 9% | [15]; [17] 23% | [9]; at 1.2 µM 20% | [9]; [17] 48% | [10]; at 1.2 µM 7% | [11]; at 1.2 µM 21% | [12]; at 1.2 µM 26%
active: [1]; at 3.7 µM 91% | [1]; at 11.0 µM 99% | [1]; at 33.0 µM 99% | [1]; at 100.0 µM 99% | [2]; at 3.7 µM 89% | [2]; at 11.0 µM 99% | [2]; at 33.0 µM 99% | [2]; at 100.0 µM 99% | [4]; at 3.7 µM 92% | [4]; at 11.0 µM 99% | [4]; at 33.0 µM 99% | [4]; at 100.0 µM 99% | [5]; at 3.7 µM 91% | [5]; at 11.0 µM 98% | [5]; at 33.0 µM 97% | [5]; [18] 99% | [5]; at 50.0 µM 99.5% | [5]; at 100.0 µM 99% | [7]; at 3.7 µM 96% | [7]; at 11.0 µM 99% | [7]; at 33.0 µM 99% | [7]; at 100.0 µM 100% | [14]; [17] 75% | [14]; [18] 100% | [14]; at 50.0 µM 99.5% | [15]; [18] 99% | [15]; at 50.0 µM 98.9% | [9]; at 3.7 µM 91% | [9]; at 11.0 µM 98% | [9]; at 33.0 µM 99% | [9]; [18] 99% | [9]; at 50.0 µM 99.4% | [9]; at 100.0 µM 99% | [10]; at 3.7 µM 85% | [10]; at 11.0 µM 97% | [10]; at 33.0 µM 99% | [10]; at 100.0 µM 100% | [11]; at 3.7 µM 85% | [11]; at 11.0 µM 99% | [11]; at 33.0 µM 99% | [11]; at 100.0 µM 99% | [12]; at 3.7 µM 91% | [12]; at 11.0 µM 99% | [12]; at 33.0 µM 99% | [12]; at 100.0 µM 99% | [16]; [17] 82% | [16]; [18] 99% | [16]; at 50.0 µM 99.7%
